Results on 82 molecules are retold here after publication PMC4336329 (PLoS ONE, 2015).

The whole screen tested about 310,000 compounds, of which about 14,000 (4.5%) showed an effect of 50% or more. The effect is printed as a negative number. This is one part of a sample in which strong results are shown more often than they occur.
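Also: peak tail current of the secondary pulse compared with the same well before compound.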

In the assay the target is human ether-à-go-go-related gene (hERG) potassium channel (human, UniProt Q12809). As to the kind of experiment: primary screen, population patch clamp on CHO cells stably expressing hERG; higher = less effect of the substance.
Sequence of human ether-à-go-go-related gene (hERG) potassium channel (Q12809 whole entry, looked up): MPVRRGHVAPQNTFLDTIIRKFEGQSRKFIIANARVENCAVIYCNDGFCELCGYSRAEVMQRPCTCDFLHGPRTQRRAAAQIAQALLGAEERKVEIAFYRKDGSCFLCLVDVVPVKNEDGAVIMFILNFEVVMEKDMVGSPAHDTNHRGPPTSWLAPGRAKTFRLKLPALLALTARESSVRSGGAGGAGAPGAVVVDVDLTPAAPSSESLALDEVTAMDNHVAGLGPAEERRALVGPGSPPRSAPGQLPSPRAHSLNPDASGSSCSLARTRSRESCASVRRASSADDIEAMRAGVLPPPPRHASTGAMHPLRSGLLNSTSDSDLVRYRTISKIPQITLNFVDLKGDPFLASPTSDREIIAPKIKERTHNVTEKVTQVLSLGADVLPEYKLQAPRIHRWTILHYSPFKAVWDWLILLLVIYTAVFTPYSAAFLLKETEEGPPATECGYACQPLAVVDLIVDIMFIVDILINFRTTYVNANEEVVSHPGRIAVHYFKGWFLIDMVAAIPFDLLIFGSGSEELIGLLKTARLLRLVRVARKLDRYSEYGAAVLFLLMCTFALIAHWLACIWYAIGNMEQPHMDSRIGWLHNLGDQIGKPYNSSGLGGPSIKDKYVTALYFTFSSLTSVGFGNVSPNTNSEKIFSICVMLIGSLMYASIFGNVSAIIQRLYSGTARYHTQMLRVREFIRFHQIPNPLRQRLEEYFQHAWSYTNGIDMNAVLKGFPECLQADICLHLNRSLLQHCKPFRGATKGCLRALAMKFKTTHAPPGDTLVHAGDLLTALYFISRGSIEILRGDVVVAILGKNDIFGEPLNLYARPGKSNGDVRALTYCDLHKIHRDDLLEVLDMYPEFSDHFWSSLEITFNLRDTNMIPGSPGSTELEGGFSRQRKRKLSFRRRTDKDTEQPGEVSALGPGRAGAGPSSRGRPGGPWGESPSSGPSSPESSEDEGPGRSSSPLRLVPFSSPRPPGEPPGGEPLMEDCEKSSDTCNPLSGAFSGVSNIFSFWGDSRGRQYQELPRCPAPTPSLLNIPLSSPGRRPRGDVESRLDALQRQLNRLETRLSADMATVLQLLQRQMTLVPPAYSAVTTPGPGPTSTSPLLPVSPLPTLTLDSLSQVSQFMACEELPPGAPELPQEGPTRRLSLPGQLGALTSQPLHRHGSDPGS
As to `CCOCCCNC(=S)NC1CC2CCC(C1)N2Cc1ccccc1` (stereo not shown), the “hERG current change (%, negative = inhibition) at 10uM” value is -23%.
`CC1(C)CCC(=O)N2CC[C@H]3C[C@H](OC(=O)Nc4ccc5c(c4)OCO5)C[C@@H]1[C@H]32`: the “hERG current change (%, negative = inhibition) at 10uM” value was -0.41%.
As for `CCN(C(=O)C1CCCN(c2ncnc3c2nc2n3CCCCC2)C1)c1cccc(Cl)c1` (stereo not shown), the “hERG current change (%, negative = inhibition) at 10uM” value is -62.5%.
As for `CCCOc1ccc(C(O)(CCN2CCCCC2)c2ccccc2OC)cc1.Cl` (stereo not shown), the figure is -29.9%.
On to `O=C(c1cc(COc2ccc(F)cc2Cl)on1)N1CCSCC1`, for which the “hERG current change (%, negative = inhibition) at 10uM” value stood at -4.58%.
With `COc1ccc(/C=C/C(=O)Nc2nc(C)c(C(=O)N(C)C)s2)cc1`, the “hERG current change (%, negative = inhibition) at 10uM” value is reported as 3.15%.
As for `CCOC(=O)c1ccc(N2C(=O)Cc3ccccc3C2=O)cc1`, the figure is 20.9%.
Turning to `CCc1noc(C)c1C(=O)Nc1cc(S(=O)(=O)N2CCOCC2)ccc1OC(C)C`, the “hERG current change (%, negative = inhibition) at 10uM” value was found to be -45.1%.
As for `O=C(/C=C/c1ccccc1)N(Cc1cccc(Cl)c1)C1CCS(=O)(=O)C1` (stereo not shown), the “hERG current change (%, negative = inhibition) at 10uM” value was -25.6%.
Turning to `CNc1oc(-c2ccc(Cl)cc2)nc1C#N`, the “hERG current change (%, negative = inhibition) at 10uM” value was -4.17%.
Turning to `Cc1c(CC(=O)N2CCN(C(=O)C3COc4ccccc4O3)CC2)c(=O)oc2c(C)c(O)ccc12` (stereo not shown), the “hERG current change (%, negative = inhibition) at 10uM” value amounted to -20%.
With `CCN(CC)C(=O)/C(=C\c1ccc2c(c1)OCO2)NC(=O)c1ccc(Br)cc1`, the “hERG current change (%, negative = inhibition) at 10uM” value was -63.5%.
On to `O=C(CCn1c(=O)[nH]c2ccccc2c1=O)Nc1ccccc1`, for which the “hERG current change (%, negative = inhibition) at 10uM” value came to 16.4%.
Turning to `CCOC(=O)c1nn(-c2ccc(C)cc2)c(C)c1C(C)=O`, the “hERG current change (%, negative = inhibition) at 10uM” value was 4.57%.
Under `COc1ccc(CCC(=O)NCCS(=O)(=O)N2CCN(c3ccccc3)CC2)cc1` stands -36.6%.
As to `O=C(CCNC(=O)c1ccc([N+](=O)[O-])cc1)Nc1nccs1`, the “hERG current change (%, negative = inhibition) at 10uM” value was 1.93%.
Consider `C=CCOc1ccc2ccccc2c1CNn1cn[nH]c1=S`, for which the “hERG current change (%, negative = inhibition) at 10uM” value is -8.17%.
Regarding `NC(=O)C1CCN(c2ccnc3cc(Cl)ccc23)CC1`, the “hERG current change (%, negative = inhibition) at 10uM” value is recorded as -51.6%.
Take `O=C1NC(Cc2c[nH]c3ccccc23)C(=O)N1c1ccc(F)cc1` (stereo not shown): the “hERG current change (%, negative = inhibition) at 10uM” value stood at 12.4%.
Regarding `NNC(=O)c1cncn1-c1ccc(F)cc1`, the “hERG current change (%, negative = inhibition) at 10uM” value is reported as 23.7%.
For `O=C(COc1ccc(-c2ccccc2)cc1)N1CCCC1`, the “hERG current change (%, negative = inhibition) at 10uM” value is -54.5%.
Under `NC(=O)COC(=O)c1c2c(nc3ccccc13)CCCCC2` stands -23.2%; under `N#C/C(=C\c1cccc([N+](=O)[O-])c1)C(=O)Nc1cccnc1`, 21.3%.
For the molecule `Cc1ccc(-c2nnc(N3CCCCC3)c3ccccc23)cc1S(=O)(=O)N1CCN(C)CC1`, the “hERG current change (%, negative = inhibition) at 10uM” value is -58.7%.
Under `C/C(=N\Nc1ccccn1)c1ccc(C#N)cc1` stands -19.3%; under `COC(=O)Cn1c(SCc2ccccc2)nc2ccccc21`, -13.8%; under `CCN(CC(=O)Nc1c(F)cccc1F)C(=O)c1csc2c1CCCC2`, 7.01%.
On to `CN1C(CC(=O)c2ccccc2)CCCC1CC(O)c1ccccc1` (stereo not shown), for which the “hERG current change (%, negative = inhibition) at 10uM” value was -82.4%.
On to `Fc1cccc(CCNCc2ccccn2)c1`, for which the “hERG current change (%, negative = inhibition) at 10uM” value came to -6.71%.
Under `COc1cccc(CN2CCN(Cc3nc4c(s3)CCCC4)CC2CCO)c1` (stereo not shown) stands -48.5%; under `CCOC(=O)c1c(-c2ccccc2)cn2c(C)cc(C)nc12`, -22.9%.
Consider `COc1ccccc1CNC(=O)CCc1c(C)nc2cc(-c3ccccc3OC)nn2c1C`, for which the “hERG current change (%, negative = inhibition) at 10uM” value is listed as -11.5%.
As for `O=C(NCCN1CCCCC1)Nc1ccc([N+](=O)[O-])cc1`, the “hERG current change (%, negative = inhibition) at 10uM” value was -41.4%.
On to `CC(C)c1ccc(C(=O)N2CCN(c3cnn(C)c(=O)c3Cl)CC2)cc1`, for which the “hERG current change (%, negative = inhibition) at 10uM” value is given as -64.4%.
As for `CC(Sc1nc(-c2ccccc2)cc(C(F)(F)F)n1)C(=O)N1CCCCC1` (stereo not shown), the “hERG current change (%, negative = inhibition) at 10uM” value is recorded as -17.9%.
As to `CC1CCN(S(=O)(=O)c2ccc3c(c2)N(CC(=O)NCCCN2CCCC(C)C2)C(=O)CO3)CC1` (stereo not shown), the “hERG current change (%, negative = inhibition) at 10uM” value came to -8.35%.
Take `CCCCn1nc(C(=O)N[C@@H](CCSC)c2nc3ccccc3[nH]2)c2ccccc2c1=O`: the “hERG current change (%, negative = inhibition) at 10uM” value is reported as -28.7%.
As for `Cc1cc(C(=O)NC(=S)Nc2cccc(NC(=O)C(C)C)c2)ccc1[N+](=O)[O-]`, the figure is 3.95%; as for `NC(=O)Cn1c(=O)n(Cc2ccco2)c(=O)c2c3c(sc21)CCCCC3`, 5.2%; as for `O=C(c1ccc([N+](=O)[O-])cc1)N1CCN(Cc2ccccc2)CC1`, -66.4%.
As for `Cc1nc2nc[nH]n2c(=O)c1CCOC(=O)c1ccccc1F`, the figure is 20.7%; as for `Cn1c(N2CCCC2)nc2c1c(=O)n(Cc1ccc(F)cc1)c(=O)n2C`, 0.592%.
Under `CCC(=NC1CCN(Cc2ccccc2)CC1)c1c(O)[nH]c(=O)[nH]c1=O` stands -52.4%.
As for `CCCCS(=O)CC(CS(=O)CCCC)OC(=O)c1ccccc1` (stereo not shown), the “hERG current change (%, negative = inhibition) at 10uM” value stood at -35.2%.
Turning to `CC(=O)c1ccc(Nc2ncnc3c2oc2ccccc23)cc1`, the “hERG current change (%, negative = inhibition) at 10uM” value is listed as 7.05%.
As for `Cc1ccc(Cl)cc1N1CCN(C(=O)CCCn2c(=O)c3cccn3c3cccnc32)CC1`, the figure is -15.1%.
Under `COc1ccc(C(=O)C2CCCN(Cc3cnc(N4CCOCC4)s3)C2)cc1F` (stereo not shown) stands -47.6%; under `CCCC(=O)N1CCN(c2ccc(NC(=O)c3cccs3)cc2Cl)CC1`, -66.8%.
Under `NS(=O)(=O)c1ccc(CCNS(=O)(=O)c2cccc(C(=O)O)c2)cc1` stands 15.9%; under `Cc1ccc(CNS(=O)(=O)c2ccc(F)c(F)c2)n1C`, 15.3%; under `CN(c1ccc(F)cc1)S(=O)(=O)c1ccc2[nH]cc(C(=O)O)c(=O)c2c1`, 13.8%.
On to `CC1(C)Cc2c(C#N)c(NCCN3CCOCC3)nc(-c3ccccc3)c2CO1`, for which the “hERG current change (%, negative = inhibition) at 10uM” value is listed as -17.1%.
Regarding `O=C(/C=C/c1ccccc1)N1CCN(C(=O)c2ccco2)CC1`, the “hERG current change (%, negative = inhibition) at 10uM” value is given as -28.6%.
On to `COc1ccc(CN2CC(C(=O)NCCCOC(C)C)CC2=O)cc1` (stereo not shown), for which the “hERG current change (%, negative = inhibition) at 10uM” value is listed as 0.406%.
Consider `Cc1cc(O)c(/C=N/Nc2cccc(Cl)c2)c(=O)o1`, for which the “hERG current change (%, negative = inhibition) at 10uM” value is given as 1.55%.
Take `Cc1ccc(NC(=O)CSc2nc(=O)n(CCCN3CCOCC3)c3c2CCCC3)cc1F`: the “hERG current change (%, negative = inhibition) at 10uM” value was -50.2%.
In the case of `Cc1cc2cc(CCNC(=O)CC(C)(C)C)c(=O)[nH]c2cc1C`, the “hERG current change (%, negative = inhibition) at 10uM” value is 7.53%.
With `COc1ccc(C(=O)N2CCOCC2)cc1S(=O)(=O)N1CCC(C)CC1`, the “hERG current change (%, negative = inhibition) at 10uM” value was -9.4%.
As to `COc1ccccc1-n1cnc2cc(C(=O)NCC3CCCO3)ccc21` (stereo not shown), the “hERG current change (%, negative = inhibition) at 10uM” value is recorded as -13.7%.
In the case of `COc1ccccc1C(=O)C1CCCN(Cc2cnc(C)s2)C1` (stereo not shown), the “hERG current change (%, negative = inhibition) at 10uM” value was -8.13%.
As for `Cc1cc(OC2CCCCC2)nc(NCc2ccccc2)n1`, the figure is 1.82%; as for `CC1(O)N(Cc2ccccc2)C(=O)OC12CCCCC2` (stereo not shown), 9.89%; as for `Cc1nnc(SCC(=O)Nc2nc(-c3ccccc3)cs2)n1N`, 2.68%.
Take `CC(C)[C@H](NC(=O)N1CCC(Cc2ccccc2)CC1)C(=O)O`: the “hERG current change (%, negative = inhibition) at 10uM” value was 6.12%.
As to `O=C(NCc1nc2ccccc2[nH]1)C1=C[C@H](c2coc3ccccc3c2=O)C[C@H](OCCCCO)O1`, the “hERG current change (%, negative = inhibition) at 10uM” value is -50.7%.
On to `CC(C)C(=O)NS(=O)(=O)c1ccc(N)cc1`, for which the “hERG current change (%, negative = inhibition) at 10uM” value was 8.54%.
In the case of `Cc1ccc(Sc2cc(C(=O)NCCCN(C)C)c3ccccc3n2)cc1`, the “hERG current change (%, negative = inhibition) at 10uM” value was -56.5%.
Regarding `COC(=O)c1ccc(CN2CCC(Oc3ccc(C(=O)N4CCCCC4)cc3)CC2)cc1`, the “hERG current change (%, negative = inhibition) at 10uM” value is -51.7%.
With `Cc1ccc(CS(=O)(=O)CCC(=O)NCCN2CCCCC2C)cc1` (stereo not shown), the “hERG current change (%, negative = inhibition) at 10uM” value is -2.59%.
Consider `CC(Oc1ccccc1)C(=O)N(CCC1=CCCCC1)c1c(N)n(Cc2ccccc2)c(=O)[nH]c1=O` (stereo not shown), for which the “hERG current change (%, negative = inhibition) at 10uM” value was determined as -48.6%.
Take `CCCc1nc(SCC(=O)NNC(=O)C2CCCCC2)c2ccccc2n1`: the “hERG current change (%, negative = inhibition) at 10uM” value is given as -2.77%.
In the case of `C/C(=N\NC(=O)c1[nH]c2c([N+](=O)[O-])cc(C)cc2c1-c1ccccc1)c1cccnc1`, the “hERG current change (%, negative = inhibition) at 10uM” value stood at 6.67%.
For `COc1ccc(/C=C(/NC(=O)c2ccco2)C(=O)NCCc2ccccc2)cc1`, the “hERG current change (%, negative = inhibition) at 10uM” value was -52.6%.
As for `O=C(Cc1ccccc1)NC(NC(=O)Cc1ccccc1)c1cccc([N+](=O)[O-])c1`, the “hERG current change (%, negative = inhibition) at 10uM” value was determined as 4.27%.
`CC(=O)NS(=O)(=O)c1cccnc1Nc1ccc(Cl)c(Cl)c1`: the “hERG current change (%, negative = inhibition) at 10uM” value is reported as 16.1%.
Consider `COc1cccc(CN(C)C(=O)CCN(c2ccccc2)S(=O)(=O)c2ccc(C)cc2)c1OC`, for which the “hERG current change (%, negative = inhibition) at 10uM” value is -30.4%.
As for `CC(C)Cn1c(N)c(C(=O)COC(=O)COc2cccc(C(F)(F)F)c2)c(=O)n(C)c1=O`, the “hERG current change (%, negative = inhibition) at 10uM” value is -50.9%.
Regarding `CCOC(=O)CNC(=O)CSc1nnc(NC(=O)c2ccc3c(c2)OCO3)s1`, the “hERG current change (%, negative = inhibition) at 10uM” value stood at 3.8%.
Turning to `CC(C)c1ccc(CN(C)CC(O)c2ccccc2)cc1.O=C(O)C(=O)O` (stereo not shown), the “hERG current change (%, negative = inhibition) at 10uM” value is given as -18.9%.
Turning to `CC(C(=O)OCC(=O)Nc1cccc(S(=O)(=O)N(C)C)c1)N1C(=O)c2ccccc2C1=O` (stereo not shown), the “hERG current change (%, negative = inhibition) at 10uM” value is -82.8%.
As for `COc1ccc(N(C)C(=O)CCS(=O)(=O)c2cccc3nonc23)c(OC)c1`, the figure is 1.11%; as for `CCCCN(CC)CCCNC(=O)c1cc2cc3ccc(C)cc3nc2o1`, -53.4%.
